Source: PubChem BioAssay
Nrf2 inh = Nrf2 pathway inhibition; A549 ARE-Fluc reporter, luciferase luminescence, 18-24 h; Potency, µM (highest dose often 46 µM), without a hit: top-dose activity change, negative = inhibition, actives largely listed as inhibitors; 360,000 tested, 2.1% active; note: potency is the fitted concentration of half-maximal effect; % is set by controls: 0 for no effect and ±100 for the full control effect; nearly all actives have a fitted effect of over 60% in size
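A549 ARE_Fluc cells (5000/well, 5% FBS OPTI-MEM) pre-incubated 2 h, then treated with compounds 18-24 h at 37C/5% CO2 in concentration-response. CellTiter-Fluor viability read first; BugLite luciferase luminescence after 15 min at room temperature gives Nrf2 activity.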
IL2 activator = activators of IL-2; 360,000 tested, 0.065% active; IL-2 activation reporter assay, cell-based qHTS; stimulated with anti-CD3/CD4/CD28 beads; in transgenic mouse T cells; activation, % (series mostly up to about 46 µM); in the data active = activation above about 50%; inconclusive = mostly about 30% to 49%; note: 0% is about no effect
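Using fluorescent plate cytometry, EGFP and DsRed are detected in transgenic mouse T cells stimulated 18 h at 37 degrees C with antibody-coated beads after 60 min compound pretreatment.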
Nrf2 activator = Nrf2 pathway activation | AREc32 ARE-luciferase reporter (MCF7-derived line), luminescence, 24 h | Potency, µM (series often up to 46.1 µM), without a hit: at the top dose activation, usual class: activators | 410,000 tested, 0.31% active | AID 624171; note: potency is the fitted concentration of half-maximal effect; % of control where 0% means no effect; nearly all actives have a fitted effect of over 65% in size
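Steps: seed AREc32_Fluc cells (1000/well, 5% FBS OPTI-MEM); incubate overnight at 37 deg C; add 23 nL compound; incubate 24 hr; add Steady-Glo; hold 30 min RT; read luminescence.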
A549 tox = A549 cytotoxicity, counter-screen for Nrf2 inhibitors | Potency, µM (highest dose often 46 µM), for inactives: at the top dose activity change, negative = cytotoxicity, actives largely listed as inhibitors | 390,000 tested, 0.16% active | A549 ARE-Fluc cells, CellTiter-Fluor viability, 18-24 h; note: potency is the fitted concentration of half-maximal effect; % is set by controls: 0 for no effect and ±100 for the full control effect
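A549 ARE-Fluc cells in 5% FBS OPTI-MEM, 5000 cells/well, rested 2 h then exposed to compounds in concentration-response for 18-24 h at 37 °C. Viability by CellTiter-Fluor fluorescence (Ex 405/Em 525) after 30 min; luciferase luminescence (BugLite, 15 min, RT) read afterwards.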
* marks the source's active call; other numbers are inactive results; ? = inconclusive; · = not tested or not shown. Hits are enriched below; roughly 2.3% of the tested compounds scored in any of these assays. Unless noted, calls come from the whole dose curve; as a rule, active = well fitted curve in the direction sought with a large enough effect; inconclusive = small, poorly fitted or top-dose-only effect, or another doubt; inactive = no such curve, though single readings can be large; an effect the other way counts as inactive or inconclusive.

SMILES	Nrf2 inh	IL2 activator	Nrf2 activator	A549 tox
COc1cccc(C2c3c(ncn(-c4ccccc4Br)c3=N)Oc3ccc4ccccc4c32)c1 (configuration not stated)	9%	·	·	-1%
Cc1c(C(=O)N2CCc3ccccc3C2)oc2ccc(S(=O)(=O)N3CCCCCC3)cc12	15µM*	-5	0%	-4%
CCc1ccc(S(=O)(=O)c2nnn3c2nc(NCCc2ccccc2)c2sccc23)cc1	-83%	·	-1%	-7%
Cc1ccc(Cl)cc1NC(=O)c1ccc(-c2nc(CSc3ccccc3)c(C)o2)cc1	13µM*	·	0%	-4%
Cc1nn(-c2ccccc2)c(N2CCCC2)c1/C=N/NC(=O)c1cccc(S(=O)(=O)Nc2ccc(Cl)cc2)c1	5.8µM*	0	0%	?
COC(=O)c1ccc2c(=O)n(CCCCCC(=O)NCc3ccc(Cl)cc3)c(=O)[nH]c2c1	·	·	5%	7%
CCC1CN(C(=O)N2CCC(C(=O)NCc3cccc(C)c3)CC2)c2ccccc2O1 (configuration not stated)	-6%	·	-1%	-4%
Cn1c(=O)cc(SCC(=O)N2CCCC2)c2ccccc21	-13%	0	1%	6%
O=C(Nc1ccc(-c2nc3ccccc3[nH]2)cc1)c1cccc(N2C(=O)CCC2=O)c1	10%	-2	4%	-1%
CN(C)S(=O)(=O)c1ccc(C(=O)NCCSc2ccc(Br)cc2)cc1	21µM*	-1	5%	?
Cc1cc(OCc2cc(C(=O)N3CCN(C)C(=O)[C@@H]3C)no2)cc(C)c1Cl	21µM*	-3	0%	-10%
CC(C)CC(NC(=O)c1ccc(Cl)cc1)C(=O)OCC(=O)c1ccc2c(c1)NC(=O)CO2 (configuration not stated)	16µM*	-3	0%	21µM*
COCCc1nn2c(=O)cc(COC(=O)c3ccccc3C)nc2s1	?	·	5%	3%
CCS(=O)(=O)c1oc(-c2ccc(F)cc2)nc1S(=O)(=O)c1ccc(Br)cc1	?	·	0%	?
CCCN1C=CC(=C2C(=O)c3ccccc3C2=O)C=C1	3.3µM*	-2	-3%	-25%
CCOc1ccc(NS(=O)(=O)c2ccc(C(=O)N3CCCC(C)C3)cc2)cc1 (configuration not stated)	7.3µM*	-4	0%	-11%
COc1ccc(Cc2[nH]n3c(=O)cc(C)nc3c2-c2ccccc2)cc1	?	1	1%	-3%
CCCCS(=O)(=O)c1oc(-c2ccc(F)cc2)nc1S(=O)(=O)c1ccccc1	21µM*	·	?	?
CCN(CC)C(=O)Cn1c(=O)n(-c2ccc(Cl)c(Cl)c2)c(=O)c2c(C)c(C(=O)N(CC)CC)sc21	·	·	1%	1%
Cc1cc(C)nc(Nc2n[nH]c(-c3ccc(N)cc3)n2)n1	?	-1	-1%	-1%
Nc1nc(NCc2ccc(Cl)cc2)c2[nH]cnc2n1	5%	·	·	14%
O=C(Nc1cccc(S(=O)(=O)N2CCCCCC2)c1)c1cc(=O)c2ccccc2o1	18µM*	-1	9%	-14%
COc1ccccc1NC(=O)CN1C(=O)C2(SCC(=O)N2c2ccc(C)c(C)c2)c2ccccc21 (configuration not stated)	21µM*	·	0%	?
Cc1cc(C)cc(-n2ncc3c2CCCC3NC(=O)C2(C(N)=O)CC2)c1 (configuration not stated)	?	1	3%	-1%
O=C(Nc1ccc(O)c2ncccc12)c1ccccc1F	?	·	·	2%
SMILES	Nrf2 inh	IL2 activator	Nrf2 activator	A549 tox
CN(Cc1ccccc1)c1ccc(C(CC(N)=O)NC(=O)Cc2ccc(Br)cc2)cc1[N+](=O)[O-] (configuration not stated)	-13%	1	-1%	0%
Cc1cccc(NC(=O)c2ccc(S(=O)(=O)N3CCCCC3)cc2)n1	?	-4	3%	0%
CCn1cc(-c2cc(C(=O)O)c3ccccc3n2)c(C)n1	?	2	0%	-3%
COc1ccc(C2Nc3ccccc3C(=O)N2Cc2ccc(C(C)(C)C)cc2)cc1COc1ccc(NC(C)=O)cc1 (configuration not stated)	18µM*	·	·	-2%
Cc1cc(C)cc(NC(=O)c2cc(S(=O)(=O)NCCC3=CCCCC3)ccc2F)c1	·	·	8%	3%
CN(C)c1ccc(/C=C/c2nc3ccccc3c(=O)[nH]2)cc1	-15%	61*	0%	6%
Cc1ccc2c(CN3CCN(S(=O)(=O)c4ccccc4C(F)(F)F)CC3)cc(=O)oc2c1C	5.2µM*	-1	2%	2%
O=C(COC(=O)C1CCN(S(=O)(=O)c2cc([N+](=O)[O-])ccc2Cl)CC1)Nc1ncc(Cl)cc1Cl	7%	-2	?	-5%
CCOP(=O)(OCC)c1nc(-c2ccc(Cl)cc2Cl)oc1N1CCCCC1	21µM*	-3	4%	?
CCC1CCc2nc3sc(C(=O)Nc4ccc(C)cc4C)c(N)c3cc2C1 (configuration not stated)	-6%	·	-1%	7%
c1ccc(-c2nnc(-c3ccccc3)o2)cc1	·	0	4.5µM*	6%
CC1CCN(CC(=O)Nc2cccc(C(=O)Nc3cccc(C(F)(F)F)c3)c2)CC1	30%	-5	7%	?
CCOc1ccc(S(=O)(=O)Nc2ccc(C(=O)N3CCC3)cc2)cc1	-13%	0	0%	1%
N#Cc1c(N2CCN(C(=O)c3ccco3)CC2)nc(-c2ccccc2)c2c1CCCC2	18µM*	-3	4%	?
CC(/C=N/n1c(-c2ccncc2)n[nH]c1=S)=C\c1ccco1	16%	0	7.1µM*	21%
Cc1cc(F)ccc1S(=O)(=O)N1CCC2(CC1)OCCN2S(=O)(=O)c1cccs1	12µM*	0	2%	-12%
COc1ccc(N(C)S(=O)(=O)c2cccc(C(=O)OCC(=O)c3c(N)n(C)c(=O)n(C)c3=O)c2)cc1	21µM*	-6	0%	-12%
CC(C)COc1ccc(C(=O)N(CC(=O)Nc2ccccc2C(F)(F)F)Cc2ccco2)cc1	18µM*	-2	3%	?
O=S(=O)(c1ccc(SCCOc2ccc(Br)cc2)nc1)N1CCCC1	16µM*	1	1%	3%
CC(C)OCc1cc(CN2CCN(c3cccc(C(F)(F)F)c3)CC2)c(O)c2ncccc12	16µM*	·	1%	-25%
COc1cc(NC(=O)C(OC(=O)CNC(=O)c2ccccc2)c2ccccc2)cc(OC)c1 (configuration not stated)	-18%	·	·	-3%
Cn1c(=O)c2c(ncn2CC(=O)N/N=C/C(Br)=C/c2ccccc2)n(C)c1=O	7%	1	?	-5%
Cc1cc(C(=O)CSc2nc(N)cc(=O)[nH]2)c(C)n1-c1ccc(OC(F)F)cc1	18µM*	-1	3%	-18%
Cc1cccc(NC(=O)CSc2nncn2C)c1	9%	·	0%	1%
CCOC(=O)c1ccc(NC(=O)CSc2ccc(-c3ccccn3)nn2)cc1	21µM*	-1	8%	-16%
COc1ccc(Nc2nc(N3CCCC3)c3ccccc3n2)cc1	?	-7	-2%	-16%
COCCn1c(C)cc(C(=O)Cn2nc(C(=O)O)c3ccccc3c2=O)c1C	?	-1	7%	2%
O=S(=O)(c1ccc(F)cc1)N1CCC(n2c(C(F)(F)F)nc3cccnc32)CC1	21µM*	·	3%	-1%
Cc1ccc(NC(=O)c2ccc(Cl)c(S(=O)(=O)N3CCCCC3)c2)nc1	21µM*	0	-1%	-7%
